The whole screen tested about 5,500 compounds, of which about 2,000 (36%) were called active. Roughly 18% stayed inconclusive and do not appear here. Rule as the data show it: active = normalized growth mostly below about 0.91 (no sharp cut-off); inconclusive = no clear call, values can overlap the other calls; inactive = mostly above about 0.92. The list shows a part of the results.
Experiment: chemical genetic growth profiling, strain panel (AID 1159580);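 also: tested at 20 µM; growth read once vehicle control cultures reached saturation at 30 °C; 1 = growth at the plate median or of vehicle wells; lower values mean less growth of the strain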
Conditions: growth OD
[1] = S. cerevisiae deletion strains, locus YBR021W, strain FUR4, active compounds read low
[2] = S. cerevisiae deletion strains, locus YBR229C, strain ROT2, active compounds read low
[3] = S. cerevisiae deletion strains, locus YCL029C, strain bik1, active compounds read low
[4] = S. cerevisiae deletion strains, locus YDL035C, strain GPR1, active compounds read low
[5] = S. cerevisiae deletion strains, locus YDL074C, strain BRE1, active compounds read low
[6] = S. cerevisiae deletion strains, locus YDL101C, strain DUN1, active compounds read low
[7] = S. cerevisiae deletion strains, locus YDL185W, strain tfp1, active compounds read low
[8] = S. cerevisiae deletion strains, locus YDL192W, strain arf1, active compounds read low
[9] = S. cerevisiae deletion strains, locus YDR101C, strain arx1, active compounds read low
[10] = S. cerevisiae deletion strains, locus YDR162C, strain NBP2, active compounds read low
[11] = S. cerevisiae deletion strains, locus YDR318W, strain mcm21, active compounds read low
[12] = S. cerevisiae deletion strains, locus YDR388W, active compounds read low
[13] = S. cerevisiae deletion strains, locus YDR502C, strain sam2, active compounds read low
[14] = S. cerevisiae deletion strains, locus YEL061C, strain CIN8, active compounds read low
[15] = S. cerevisiae deletion strains, locus YER110C, active compounds read low
[16] = S. cerevisiae deletion strains, locus YER155C, strain BEM2, active compounds read low
[17] = S. cerevisiae deletion strains, locus YER167W, strain BCK2, active compounds read low
[18] = S. cerevisiae deletion strains, locus YGL078C, strain dbp3, active compounds read low
[19] = S. cerevisiae deletion strains, locus YGL086W, strain mad1, active compounds read low
[20] = S. cerevisiae deletion strains, locus YGL248W, strain PDE1, active compounds read low
[21] = S. cerevisiae deletion strains, locus YGR078C, strain PAC10, active compounds read low
[22] = S. cerevisiae deletion strains, locus YGR135W, strain pre9, active compounds read low
[23] = S. cerevisiae deletion strains, locus YGR252W, strain gcn5, active compounds read low
[24] = S. cerevisiae deletion strains, locus YHR079C, strain IRE1 (second series), active compounds read low
[25] = S. cerevisiae deletion strains, locus YHR094C, strain hxt1, active compounds read low
[26] = S. cerevisiae deletion strains, locus YHR129C, strain ARP1, active compounds read low
[27] = S. cerevisiae deletion strains, locus YHR200W, strain rpn10, active compounds read low
[28] = S. cerevisiae deletion strains, locus YIL066C, strain RNR3, active compounds read low
[29] = S. cerevisiae deletion strains, locus YIL073C, strain SPO22, active compounds read low
[30] = S. cerevisiae deletion strains, locus YIL125W, strain kgd1, active compounds read low
[31] = S. cerevisiae deletion strains, locus YIR030C, strain dcg1, active compounds read low
[32] = S. cerevisiae deletion strains, locus YJL095W, strain BCK1, active compounds read low
[33] = S. cerevisiae deletion strains, locus YJL134W, strain LCB3, active compounds read low
[34] = S. cerevisiae deletion strains, locus YJL168C, strain set2, active compounds read low
[35] = S. cerevisiae deletion strains, locus YJL187C, strain SWE1 (second series), active compounds read low
[36] = S. cerevisiae deletion strains, locus YJR075W, strain HOC1, active compounds read low
[37] = S. cerevisiae deletion strains, locus YKL009W, strain mrt4, active compounds read low
[38] = S. cerevisiae deletion strains, locus YKL068W, active compounds read low
[39] = S. cerevisiae deletion strains, locus YKL085W, strain MDH1 (second series), active compounds read low
[40] = S. cerevisiae deletion strains, locus YKL085W, strain MDH1, active compounds read low
[41] = S. cerevisiae deletion strains, locus YKL190W, strain CNB1, active compounds read low
[42] = S. cerevisiae deletion strains, locus YKR001C, strain vps1, active compounds read low
[43] = S. cerevisiae deletion strains, locus YLR039C, strain RIC1, active compounds read low
[44] = S. cerevisiae deletion strains, locus YLR058C, strain SHM2, active compounds read low
[45] = S. cerevisiae deletion strains, locus YLR102C, strain apc9, active compounds read low
[46] = S. cerevisiae deletion strains, locus YLR268W, strain sec22, active compounds read low
[47] = S. cerevisiae deletion strains, locus YLR330W, strain CHS5, active compounds read low
[48] = S. cerevisiae deletion strains, locus YLR342W, strain FKS1 (second series), active compounds read low
[49] = S. cerevisiae deletion strains, locus YLR371W, strain rom2, active compounds read low
[50] = S. cerevisiae deletion strains, locus YLR418C, strain cdc73, active compounds read low
[51] = S. cerevisiae deletion strains, locus YML016C, strain PPZ1, active compounds read low
[52] = S. cerevisiae deletion strains, locus YML032C, strain rad52, active compounds read low
[53] = S. cerevisiae deletion strains, locus YML124C, strain tub3, active compounds read low
[54] = S. cerevisiae deletion strains, locus YMR078C, strain ctf18, active compounds read low
[55] = S. cerevisiae deletion strains, locus YMR223W, strain ubp8, active compounds read low
[56] = S. cerevisiae deletion strains, locus YMR307W, strain GAS1, active compounds read low
[57] = S. cerevisiae deletion strains, locus YNL067W, strain RPL9B, active compounds read low
[58] = S. cerevisiae deletion strains, locus YNL128W, strain TEP1, active compounds read low
[59] = S. cerevisiae deletion strains, locus YNL233W, strain BNI4, active compounds read low
[60] = S. cerevisiae deletion strains, locus YNL250W, strain rad50, active compounds read low
[61] = S. cerevisiae deletion strains, locus YNL271C, strain bni1, active compounds read low
[62] = S. cerevisiae deletion strains, locus YNL298W, strain CLA4, active compounds read low
[63] = S. cerevisiae deletion strains, locus YNL307C, strain MCK1, active compounds read low
[64] = S. cerevisiae deletion strains, locus YNR052C, strain pop2, active compounds read low
[65] = S. cerevisiae deletion strains, locus YOL006C, strain TOP1, active compounds read low
[66] = S. cerevisiae deletion strains, locus YOL012C, strain htz1
[67] = S. cerevisiae deletion strains, locus YOL147C, strain pex11, active compounds read low
[68] = S. cerevisiae deletion strains, locus YOR061W, strain CKA2, active compounds read low
[69] = S. cerevisiae deletion strains, locus YOR069W, strain VPS5, active compounds read low
[70] = S. cerevisiae deletion strains, locus YOR136W, strain idh2, active compounds read low
[71] = S. cerevisiae deletion strains, locus YOR144C, strain elg1, active compounds read low
[72] = S. cerevisiae deletion strains, locus YOR184W, strain ser1, active compounds read low
[73] = S. cerevisiae deletion strains, locus YOR316C, strain cot1, active compounds read low
[74] = S. cerevisiae deletion strains, locus YPL055C, strain LGE1, active compounds read low
[75] = S. cerevisiae deletion strains, locus YPR119W, strain clb2, active compounds read low
[76] = S. cerevisiae deletion strains, locus YPR141C, strain kar3, active compounds read low
[77] = S. cerevisiae deletion strains, locus YPR163C, strain tif3, active compounds read low
[78] = S. cerevisiae deletion strains, locus YPR167C, strain met16, active compounds read low
[79] = S. cerevisiae deletion strains, strain wtn01, active compounds read low

Measured: normalized growth

CN1Cc2c(ccc3c2OCO3)C2C(O)Cc3cc4c(cc3C21)OCO4 (stereo unspecified)
inactive: S. cerevisiae deletion strains, locus YAL013W, strain DEP1, active compounds read low 0.992 | [1] 0.939 | [2] 1 | [3] 1.03 | [4] 0.985 | [5] 0.982 | [6] 0.996 | S. cerevisiae deletion strains, locus YDL134C, strain PPH21, active compounds read low 0.977 | [7] 1.02 | [8] 0.999 | [9] 0.999 | [10] 0.991 | [11] 0.998 | [12] 0.987 | [13] 0.984 | [14] 0.992 | [15] 1.01 | [16] 0.997 | [17] 0.989 | [18] 1.02 | [19] 0.989 | [20] 0.995 | [21] 0.998 | [22] 0.98 | [23] 0.96 | S. cerevisiae deletion strains, locus YHR030C, strain SLT2, active compounds read low 0.999 | [24] 1.01 | [25] 1.01 | [26] 0.994 | [27] 1 | [28] 1 | [29] 1.04 | [30] 1.02 | [31] 1 | [32] 0.985 | [33] 1.01 | [34] 1 | [35] 1 | S. cerevisiae deletion strains, locus YJR043C, strain POL32, active compounds read low 1.01 | [36] 0.983 | [37] 1.01 | [38] 1 | [39] 1.01 | [40] 1.01 | [41] 0.988 | [42] 0.997 | [43] 0.977 | [44] 0.992 | [45] 1.01 | S. cerevisiae deletion strains, locus YLR262C, strain YPT6, active compounds read low 0.981 | [46] 1 | [47] 1.01 | [48] 0.982 | [49] 1.01 | [50] 0.956 | [51] 1 | [52] 0.991 | [53] 1.02 | [54] 1.01 | [55] 0.998 | [56] 0.95 | [57] 0.994 | [58] 0.996 | [59] 1 | [60] 1.02 | [61] 1.02 | [62] 1.03 | [63] 1.02 | S. cerevisiae deletion strains, locus YNL322C, strain KRE1, active compounds read low 0.999 | [64] 0.997 | [65] 0.92 | [66] 1.21 | [67] 1 | [68] 1 | [69] 1 | [70] 1.04 | [71] 1.01 | [72] 0.984 | [73] 1.01 | [74] 0.978 | [75] 1.01 | [76] 1.01 | [77] 1.04 | [78] 1.01 | [79] 1

O[C@H]1C=C2CCN3Cc4cc5c(cc4C(C23)[C@@H]1O)OCO5 (stereo partly specified)
active: [2] 0.665 | [3] 0.331 | [4] 0.434 | [5] 0.485 | [6] 0.575 | [8] 0.591 | [9] 0.272 | [10] 0.566 | [11] 0.466 | [12] 0.514 | [13] 0.412 | [14] 0.737 | [15] 0.573 | [16] 0.87 | [17] 0.5 | [18] 0.812 | [19] 0.541 | [20] 0.398 | [21] 0.615 | [22] 0.459 | [23] 0.636 | [24] 0.38 | [25] 0.478 | [26] 0.613 | [27] 0.549 | [28] 0.678 | [29] 0.402 | [30] 0.857 | [31] 0.558 | [32] 0.448 | [33] 0.757 | [34] 0.837 | [35] 0.373 | [36] 0.53 | [37] 0.858 | [39] 0.897 | [40] 0.897 | [41] 0.659 | [42] 0.558 | [44] 0.395 | [45] 0.49 | [46] 0.454 | [47] 0.656 | [48] 0.483 | [49] 0.55 | [50] 0.707 | [51] 0.632 | [52] 0.367 | [53] 0.538 | [54] 0.713 | [55] 0.33 | [57] 0.495 | [58] 0.466 | [59] 0.557 | [60] 0.852 | [61] 0.908 | [63] 0.694 | [64] 0.605 | [66] 2.41 [resistant] | [67] 0.498 | [68] 0.565 | [69] 0.657 | [70] 0.731 | [71] 0.47 | [72] 0.545 | [73] 0.599 | [74] 0.627 | S. cerevisiae deletion strains, locus YPL241C, strain CIN2, active compounds read low 0.74 | [75] 0.715 | [78] 0.523 | [79] 0.449 | S. cerevisiae strains, strain wild type, active compounds read low 0.448
inactive: [1] 1.05 | [7] 0.965 | [38] 0.953 | [43] 1.08 | [56] 1.35 | [62] 0.931 | [65] 0.726 | [76] 0.976 | [77] 0.931
